Reference: PubChem BioAssay (EPA / NIEHS)
“And” between values parts separate entries of the source, which are not always exact repeats. Equal entries are not always repeated. Results filed as inconclusive are left out. The source holds several records for some structures; these can differ, active in one and inactive in another. The source made the active and inactive calls. Rule for the calls, unless noted: active = hit-call score of the fitted dose curve at least 0.9, where 1 is the maximum; inactive = score below 0.9.

Key:
[1] = biological target: human RAR-related Orphan Receptor beta (RORb), RORB (gene 6096) (UniProt Q92753); assay: ATG_RORb_TRANS: Attagene TRANS-FACTORIAL HepG2 Assay for human RAR-related Orphan Receptor beta (RORb) (AID 2283010; active = hit-call score of the fitted dose curve at least 0.9, where 1 is the maximum)
Sequence of human RAR-related Orphan Receptor beta (RORb), RORB (gene 6096) (Q92753 whole entry, looked up, the tested form may be a part): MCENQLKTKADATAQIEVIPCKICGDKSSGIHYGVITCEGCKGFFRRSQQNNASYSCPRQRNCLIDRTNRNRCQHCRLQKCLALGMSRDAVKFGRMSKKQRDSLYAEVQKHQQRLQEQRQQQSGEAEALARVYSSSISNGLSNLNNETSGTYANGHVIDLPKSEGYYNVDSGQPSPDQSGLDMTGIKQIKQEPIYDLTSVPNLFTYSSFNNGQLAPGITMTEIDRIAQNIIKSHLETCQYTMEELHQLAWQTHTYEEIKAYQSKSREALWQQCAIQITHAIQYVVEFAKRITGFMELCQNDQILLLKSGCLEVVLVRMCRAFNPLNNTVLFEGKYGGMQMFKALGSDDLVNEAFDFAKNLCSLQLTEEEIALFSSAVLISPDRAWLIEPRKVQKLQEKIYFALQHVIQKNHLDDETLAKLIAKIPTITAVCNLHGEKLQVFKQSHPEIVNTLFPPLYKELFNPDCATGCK
Method in brief: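 Multiplexed transcription-factor reporter assay: HepG2 cells transiently carrying NR-Gal4/GAL4-UAS constructs, 24 h treatment, mRNA quantified by RT-PCR plus capillary electrophoresis fluorescence; activity scored as induction over DMSO.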

[2] = biological target: human RAR-related Orphan Receptor gamma (RORg), RORC (gene 6097) (UniProt P51449); assay: ATG_RORg_TRANS: Attagene TRANS-FACTORIAL HepG2 Assay for human RAR-related Orphan Receptor gamma (RORg) (AID 2283011; active = hit-call score of the fitted dose curve at least 0.9, where 1 is the maximum)
Sequence of human RAR-related Orphan Receptor gamma (RORg), RORC (gene 6097) (P51449 whole entry, looked up, the tested form may be a part): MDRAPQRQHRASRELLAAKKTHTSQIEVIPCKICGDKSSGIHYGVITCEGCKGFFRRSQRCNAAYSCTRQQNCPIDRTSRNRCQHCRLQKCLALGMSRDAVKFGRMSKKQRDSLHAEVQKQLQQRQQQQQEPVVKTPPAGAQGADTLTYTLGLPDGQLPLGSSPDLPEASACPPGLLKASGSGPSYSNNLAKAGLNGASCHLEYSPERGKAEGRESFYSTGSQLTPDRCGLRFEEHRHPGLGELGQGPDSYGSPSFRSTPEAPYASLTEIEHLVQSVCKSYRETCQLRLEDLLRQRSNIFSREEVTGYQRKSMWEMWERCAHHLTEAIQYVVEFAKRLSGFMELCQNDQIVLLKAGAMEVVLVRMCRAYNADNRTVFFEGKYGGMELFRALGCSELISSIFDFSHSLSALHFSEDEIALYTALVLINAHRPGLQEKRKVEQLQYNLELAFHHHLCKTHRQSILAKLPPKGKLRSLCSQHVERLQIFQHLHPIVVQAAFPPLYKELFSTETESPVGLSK
Method in brief: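 Transient MRTU transfection of HepG2 (TRANS format, exogenous NR-Gal4 chimera). 24 h dosing. Total RNA → oligo(dT) RT → PCR → 6-FAM labelling → HpaI cut → CE. Gain vs DMSO.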

[3] = biological target: Retinoic acid receptor RXR-alpha (Homo sapiens) (UniProt P19793); assay: ATG_RXRa_TRANS: Attagene TRANS-FACTORIAL HepG2 Assay for human Retinoid X Receptor alpha (RXRa) (AID 2283012; active = hit-call score of the fitted dose curve at least 0.9, where 1 is the maximum)
Sequence of Retinoic acid receptor RXR-alpha (Homo sapiens) (P19793 whole entry, looked up, the tested form may be a part): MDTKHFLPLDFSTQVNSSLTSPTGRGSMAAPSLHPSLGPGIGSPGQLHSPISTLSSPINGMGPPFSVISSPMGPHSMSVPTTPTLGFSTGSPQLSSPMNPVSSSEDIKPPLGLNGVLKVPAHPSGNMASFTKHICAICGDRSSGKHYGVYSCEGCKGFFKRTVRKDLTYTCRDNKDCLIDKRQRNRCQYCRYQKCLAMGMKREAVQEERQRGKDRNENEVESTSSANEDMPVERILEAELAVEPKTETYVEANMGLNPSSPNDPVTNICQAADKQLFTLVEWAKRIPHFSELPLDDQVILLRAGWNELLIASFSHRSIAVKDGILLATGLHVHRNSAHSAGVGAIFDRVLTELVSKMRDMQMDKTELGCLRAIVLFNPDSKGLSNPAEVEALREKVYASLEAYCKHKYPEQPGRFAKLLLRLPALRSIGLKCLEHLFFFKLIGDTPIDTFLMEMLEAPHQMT
Method in brief: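 Chimeric NR-GAL4 trans-activation in HepG2, 24 h treatment; reporter transcripts quantified by fluorescence on capillary electrophoresis, analysed for upward change from DMSO.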

[4] = biological target: human Thyroid Receptor alpha (THRa1), THRA (gene 7067) (UniProt P10827); assay: ATG_THRa1_TRANS: Attagene TRANS-FACTORIAL HepG2 Assay for human Thyroid Receptor alpha (THRa1) (AID 2283014; active = hit-call score of the fitted dose curve at least 0.9, where 1 is the maximum)
Sequence of human Thyroid Receptor alpha (THRa1), THRA (gene 7067) (P10827 whole entry, looked up, the tested form may be a part): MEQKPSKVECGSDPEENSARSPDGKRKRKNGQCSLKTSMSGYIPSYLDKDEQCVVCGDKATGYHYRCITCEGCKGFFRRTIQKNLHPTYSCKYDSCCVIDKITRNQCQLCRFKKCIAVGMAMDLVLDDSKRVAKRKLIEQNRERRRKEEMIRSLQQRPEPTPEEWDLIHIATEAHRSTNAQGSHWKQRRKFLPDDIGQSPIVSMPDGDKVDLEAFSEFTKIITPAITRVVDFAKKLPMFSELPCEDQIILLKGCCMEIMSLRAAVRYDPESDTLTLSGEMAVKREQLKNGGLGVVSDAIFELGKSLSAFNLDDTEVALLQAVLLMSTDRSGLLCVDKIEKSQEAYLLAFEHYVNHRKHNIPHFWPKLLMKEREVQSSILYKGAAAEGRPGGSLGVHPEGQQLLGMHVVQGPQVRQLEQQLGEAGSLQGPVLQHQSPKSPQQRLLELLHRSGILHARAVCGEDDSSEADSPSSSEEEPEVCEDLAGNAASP
Method in brief: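 Transient HepG2 transfection, NR-Gal4 chimera driving GAL4-UAS reporters; 24 h compound exposure; total RNA, oligo(dT) RT, PCR, fluorescent primer extension, capillary electrophoresis. Upward direction vs DMSO control.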

[5] = read-out: E-selectin (Homo sapiens) (UniProt P16581); assay: BSK_3C_Eselectin: BioMAP Diversity Plus: 3C Assay for Eselectin Biomarker Activity (AID 2283015); conditions: primary human endothelial cells (HUVEC); actives raise or lower the signal
Method in brief: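 HUVEC, 3C stimulation; compound exposure 24 h; E-selectin by ELISA; gain- or loss-of-signal fitted bidirectionally vs DMSO baseline.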

[6] = read-out: Interleukin-1 alpha (IL1a), IL1A (gene 3552); assay: BSK_BE3C_IL1a: BioMAP Diversity Plus: BE3C Assay for Interleukin-1 alpha (IL1a) Biomarker Activity (AID 2283016); conditions: primary human bronchial epithelial cells; actives raise or lower the signal
Method in brief: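 Measured in human lung primary bronchial epithelial cells: IL-1a by ELISA at 24 h after dosing, with bidirectional fitting against DMSO.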

[7] = read-out: Monocyte Chemoattractant Protein-1 (MCP1), CCL2 (gene 6347); assay: BSK_3C_MCP1: BioMAP Diversity Plus: 3C Assay for Monocyte Chemoattractant Protein-1 (MCP1) Biomarker Activity (AID 2283017); conditions: primary human endothelial cells (HUVEC); actives raise or lower the signal
Method in brief: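 HUVEC, 3C system; 24 h chemical exposure; MCP-1 by ELISA; bidirectional curve fit vs DMSO baseline.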

[8] = read-out: Monocyte Chemoattractant Protein-1 (MCP1), CCL2 (gene 6347); assay: BSK_4H_MCP1: BioMAP Diversity Plus: 4H Assay for Monocyte Chemoattractant Protein-1 (MCP1) Biomarker Activity (AID 2283018); conditions: primary human endothelial cells (HUVEC); actives raise or lower the signal
Method in brief: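 Primary human umbilical vein endothelium is exposed to chemical for 24 h before MCP-1 is assayed by ELISA. Concentration-response fitted bidirectionally relative to DMSO.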

[9] = read-out: Human Leukocyte Antigen - DR isotype (HLADR), HLA-DRA (gene 3122); assay: BSK_3C_HLADR: BioMAP Diversity Plus: 3C Assay for Human Leukocyte Antigen - DR isotype (HLADR) Biomarker Activity (AID 2283019); conditions: primary human endothelial cells (HUVEC); actives raise or lower the signal
Method in brief: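 HUVEC, 3C stimulation, 24 h post-dose; HLA-DR by ELISA; bidirectional curve fit vs DMSO baseline; gain or loss of signal scored.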

[10] = read-out: Interleukin-8 (IL8), CXCL8 (gene 3576); assay: BSK_3C_IL8: BioMAP Diversity Plus: 3C Assay for Interleukin-8 (IL8) Biomarker Activity (AID 2283020); conditions: primary human endothelial cells (HUVEC); actives raise or lower the signal
Method in brief: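 Using DMSO-treated wells as the baseline, bidirectional curve fitting was applied to ELISA-measured IL-8 from human umbilical vein endothelial cultures sampled 24 h after compound addition.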

[11] = read-out: Monokine induced gamma interferon (MIG), CXCL9 (gene 4283); assay: BSK_3C_MIG: BioMAP Diversity Plus: 3C Assay for Monokine induced gamma interferon (MIG) Biomarker Activity (AID 2283021); conditions: primary human endothelial cells (HUVEC); actives raise or lower the signal
Method in brief: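 ELISA-measured MIG in dosed HUVEC 3C cultures at 24 h, analysed by bidirectional fitting with DMSO defining baseline activity.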

[12] = biological target: human Vitamin D Receptor (VDR), VDR (gene 7421) (UniProt P11473); assay: ATG_VDR_TRANS: Attagene TRANS-FACTORIAL HepG2 Assay for human Vitamin D Receptor (VDR) (AID 2283022; active = hit-call score of the fitted dose curve at least 0.9, where 1 is the maximum)
Sequence of human Vitamin D Receptor (VDR), VDR (gene 7421) (P11473 whole entry, looked up, the tested form may be a part): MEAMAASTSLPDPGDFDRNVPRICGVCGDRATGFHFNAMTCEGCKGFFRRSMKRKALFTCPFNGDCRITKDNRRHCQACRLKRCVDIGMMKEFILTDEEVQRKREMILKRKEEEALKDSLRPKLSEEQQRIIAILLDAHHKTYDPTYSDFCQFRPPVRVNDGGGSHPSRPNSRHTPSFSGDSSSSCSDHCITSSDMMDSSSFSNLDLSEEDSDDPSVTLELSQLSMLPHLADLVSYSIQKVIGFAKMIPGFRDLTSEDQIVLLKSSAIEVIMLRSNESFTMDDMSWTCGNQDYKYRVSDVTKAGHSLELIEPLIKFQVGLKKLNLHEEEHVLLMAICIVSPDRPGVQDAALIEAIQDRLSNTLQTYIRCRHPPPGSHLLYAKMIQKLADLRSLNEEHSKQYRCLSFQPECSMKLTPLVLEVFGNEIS
Method in brief: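 RT-PCR/capillary electrophoresis read-out of reporter mRNA induction in transiently transfected HepG2; 24 h dosing; chimeric NR-Gal4 (TRANS format); gain-of-signal fit against DMSO baseline.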

[13] = BSK_3C_SRB: Viability Assessment in the BioMAP Diversity Plus: 3C Assay (AID 2283023); conditions: primary human endothelial cells (HUVEC);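 note: cells read 24 h after compound dosing; fitted both ways against DMSO so a hit may be signal rise or drop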
Method in brief: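 HUVEC, 24 h post-dose; 10% TCA fix, 0.1% SRB stain, A560 nm. Bidirectional curve fit vs DMSO negative control.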

[14] = BSK_3C_Vis: BioMAP Diversity Plus: 3C Assay for Morphology Visualization (AID 2283025); conditions: primary human endothelial cells (HUVEC);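 note: fitted both ways so gain or loss versus DMSO counts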;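 for AC50: light microscopy image of cell morphology used as background control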
Method in brief: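 Light-microscopy morphology readout, 24 h exposure, human primary umbilical vein endothelium; analysed relative to DMSO with bidirectional fitting.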

[15] = read-out: Pselectin, SELP (gene 6403); assay: BSK_4H_Pselectin: BioMAP Diversity Plus: 4H Assay for Pselectin Biomarker Activity (AID 2283026); conditions: primary human endothelial cells (HUVEC); actives raise or lower the signal
Method in brief: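 Bidirectional fits against DMSO gave the endpoint. Cells: primary human umbilical vein endothelium, chemical-treated for 24 h before ELISA detection of P-selectin.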

[16] = BSK_4H_SRB: Viability Assessment in the BioMAP Diversity Plus: 4H Assay (AID 2283027); conditions: primary human endothelial cells (HUVEC);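 note: cells exposed to compound for 24 h before staining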;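 for AC50: curves fitted both ways versus DMSO so AC50 may be loss or gain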
Method in brief: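 Cytotoxicity readout: sulforhodamine B (0.1%) staining of total protein after 10% TCA fixation, measured at 560 nm in human umbilical vein endothelium at 24 h. DMSO set the baseline; fitting was bidirectional.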

[17] = BSK_BE3C_SRB: Viability Assessment in the BioMAP Diversity Plus: BE3C Assay (AID 2283028); conditions: primary human bronchial epithelial cells;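 for AC50: fitted both ways so AC50 may mark signal gain or loss versus DMSO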
Method in brief: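 Primary human bronchial epithelium; chemical dosing, 24 h; 10% TCA fix, 0.1% SRB stain, A560; bidirectional fit vs DMSO baseline.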

[18] = read-out: Thrombomodulin, THBD (gene 7056); assay: BSK_3C_Thrombomodulin: BioMAP Diversity Plus: 3C Assay for Thrombomodulin Biomarker Activity (AID 2283029); conditions: primary human endothelial cells (HUVEC); actives raise or lower the signal
Method in brief: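 In a multiplexed primary-cell system, human umbilical vein endothelium received chemical and was assayed 24 h later for thrombomodulin by ELISA. Parallel cultures were SRB-stained (0.1% SRB after 10% TCA fixation, read at 560 nm) to flag cytotoxicity.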

[19] = biological target: human Retinoid X Receptor beta (RXRb), RXRB (gene 6257) (UniProt P28702); assay: ATG_RXRb_TRANS: Attagene TRANS-FACTORIAL HepG2 Assay for human Retinoid X Receptor beta (RXRb) (AID 2283013; active = hit-call score of the fitted dose curve at least 0.9, where 1 is the maximum)
Sequence of human Retinoid X Receptor beta (RXRb), RXRB (gene 6257) (P28702 whole entry, looked up, the tested form may be a part): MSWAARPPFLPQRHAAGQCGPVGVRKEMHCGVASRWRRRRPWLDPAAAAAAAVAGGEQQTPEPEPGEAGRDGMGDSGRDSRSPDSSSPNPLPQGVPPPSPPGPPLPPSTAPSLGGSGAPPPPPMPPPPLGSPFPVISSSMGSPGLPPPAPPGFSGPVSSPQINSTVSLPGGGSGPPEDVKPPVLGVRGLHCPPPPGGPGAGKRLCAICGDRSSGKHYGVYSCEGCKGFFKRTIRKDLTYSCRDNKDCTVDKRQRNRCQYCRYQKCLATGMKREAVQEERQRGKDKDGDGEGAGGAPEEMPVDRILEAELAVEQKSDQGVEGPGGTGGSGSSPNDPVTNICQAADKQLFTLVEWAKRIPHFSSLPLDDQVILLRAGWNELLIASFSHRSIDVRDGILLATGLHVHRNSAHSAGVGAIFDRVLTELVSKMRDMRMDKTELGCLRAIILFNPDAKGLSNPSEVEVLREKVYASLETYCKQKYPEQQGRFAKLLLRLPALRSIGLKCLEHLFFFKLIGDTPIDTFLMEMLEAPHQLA
Method in brief: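 After a 24 h incubation with test chemical, transfected HepG2 cells carrying NR-Gal4 fusions and GAL4-UAS reporter transcription units yield RNA whose reporter cDNA is FAM-labelled, HpaI-cut and sized by capillary electrophoresis; increases over DMSO are scored.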

Measured: AC50

Sequence of E-selectin (Homo sapiens) (P16581 whole entry, looked up): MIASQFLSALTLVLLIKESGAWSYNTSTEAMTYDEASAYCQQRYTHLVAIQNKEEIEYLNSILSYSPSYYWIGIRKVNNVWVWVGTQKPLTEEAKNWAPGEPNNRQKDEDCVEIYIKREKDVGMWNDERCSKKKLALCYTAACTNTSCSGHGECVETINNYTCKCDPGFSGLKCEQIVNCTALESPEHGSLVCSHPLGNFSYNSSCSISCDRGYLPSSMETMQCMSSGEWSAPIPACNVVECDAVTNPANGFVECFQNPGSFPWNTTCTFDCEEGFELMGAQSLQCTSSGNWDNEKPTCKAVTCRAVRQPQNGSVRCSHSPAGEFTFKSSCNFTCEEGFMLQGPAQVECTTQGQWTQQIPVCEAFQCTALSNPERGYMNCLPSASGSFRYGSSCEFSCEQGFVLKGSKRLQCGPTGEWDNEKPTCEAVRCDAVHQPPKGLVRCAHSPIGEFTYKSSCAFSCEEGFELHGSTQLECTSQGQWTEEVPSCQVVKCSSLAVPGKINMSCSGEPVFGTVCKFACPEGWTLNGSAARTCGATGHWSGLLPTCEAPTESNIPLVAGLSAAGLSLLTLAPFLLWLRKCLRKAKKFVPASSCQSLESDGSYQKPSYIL

CC(C)OC(=O)Nc1cccc(Cl)c1
not listed: [19]
inactive: all other assays above

CCc1ccc(C(=O)NN(C(=O)c2cc(C)cc(C)c2)C(C)(C)C)cc1
active: [7] 4.84 µM | [13] 11.8 µM | [16] 17.7 µM | [17] 15.4 µM
not listed: [4] | [12]
inactive: all other assays above

O=C1c2ccccc2C(=O)N1SC(Cl)(Cl)Cl
active: [6] 32 µM | [17] 31.8 µM
not listed: [2] | [4] | [7] | [19]
inactive: all other assays above

CCC(C)Nc1c([N+](=O)[O-])cc(C(C)(C)C)cc1[N+](=O)[O-] (stereo unspecified)
active: [5] 25.8 µM | [8] 20 µM | [9] 20 µM | [13] 20.2 µM | [14] 39 µM | [15] 20 µM | [16] 19.7 µM | [17] 14.7 µM
inactive: [1] | [6] | [10] | [11] | [12] | [18]

O=[N+]([O-])c1c(Cl)c(Cl)c(Cl)c(Cl)c1Cl
active: [9] 36.9 µM | [13] 30.9 µM | [14] 37.5 µM
not listed: [7] | [12] | [19]
inactive: all other assays above

ClC1C(Cl)C(Cl)C(Cl)C(Cl)C1Cl (stereo unspecified)
active: [5] 20 µM and 25.7 µM and 5.22 µM | [9] 28.2 µM and 25.3 µM | [13] 18.5 µM and 28.3 µM and 20 µM | [14] 38.6 µM | [15] 5.2 µM | [16] 20 µM
inactive: [1] | [3] | [4] | [5] | [6] | [8] | [9] | [10] | [11] | [13] | [14] | [15] | [16] | [17] | [18]
